Bioassay records deposited in PubChem by National Center for Advancing Translational Sciences (NCATS).
This is a sample that favours compounds with a hit; in the whole collection about 8% have one here.
HT1080 IDH1KD tx – toxicity to HT-1080 IDH1 knockdown cells (counter line); Potency, µM (titrated, usually from 46.1 µM), for the others: top-dose activity, negative = toxicity, hits mostly cytotoxic; HT-1080 IDH1 knockdown viability, ATP luminescence, 48 h; 2% of 360,000 active;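 also: 0% = DMSO wells and -100% = cell-free medium wells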
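Using the IDH1-knockdown HT-1080 line run in the same batch and compound series as the NT line, viability after 48 h at 37 °C was determined by CellTiter-Glo luminescence and expressed as % activity.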
KB-V1 MDR tox – KB-V1 MDR subline cytotoxicity; KB-V1 MDR cells viability, CellTiter-Glo, 72 h; Potency, µM (series often up to 46.1 µM), hits mostly cytotoxic; 3.4% of 400,000 active; AID 1347076; also: % is scaled to controls: 0 for no effect and ±100 for the full control effect; nearly all actives have a fitted effect of over 60% in size
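Drug-selected KB-V1 cells, grown in DMEM lacking phenol red with 10% FBS, receive compound titrations; after three days at 37 degrees C, surviving cell ATP is quantified by CellTiter-Glo luminescence and responses normalized and curve-fitted.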
MCF10A rerep – DNA re-replication induction in MCF 10a cells | MCF 10A DNA re-replication, Hoechst nuclear intensity, 48 h | Potency, µM (top dose mostly 46.1 µM), without a hit: at the highest dose activity, positive = re-replication, hits mostly activators | 2.9% of 350,000 active; also: % of control where 0% means no effect; nearly all actives have a fitted effect of over 50% in size
HT1080-NT tox – kills 2HG-producing HT-1080-NT fibrosarcoma cells | HT-1080-NT fibrosarcoma viability, CellTiter-Glo ATP luminescence, 48 h | Potency, µM (highest dose often 46.1 µM), for inactives: at the top dose activity, negative = less viability, most hits filed as cytotoxic | 1.6% of 360,000 active | AID 686970;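 also: NT is the 2HG producing partner of a matched IDH1 knockdown line; 0% = DMSO-treated cells and -100% = media-only wells without cells; nearly all actives have a fitted effect of over 55% in size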
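Luminescent CellTiter-Glo readout after 48 hours of compound exposure at 37 degrees C defined viability of HT-1080-NT cells. Activity was normalized to DMSO wells and cell-free media wells; concentration-response curves were fitted and assigned curve classes.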
KB-3-1 cytotox – kills parental KB-3-1 adenocarcinoma cells. KB-3-1 viability, CellTiter-Glo ATP luminescence, 72 h. Potency, µM (titrated, usually from 46.1 µM), actives largely listed as cytotoxic. 1.4% of 400,000 active; also: % is scaled to controls: 0 for no effect and ±100 for the full control effect; nearly all actives have a fitted effect of over 60% in size
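Here the drug-naive KB-3-1 line serves as comparator for MDR sub-line selectivity; cells received compound titrations, 72 h at 37 °C, then CellTiter-Glo readout.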
SW480 rerep – induces DNA re-replication in SW480 colon adenocarcinoma cells; Potency, µM (doses to about 46.1 µM), without a hit: top-dose re-replication activation, hits mostly activators; 1.8% of 340,000 active; AID 624297; SW480 DNA re-replication, Hoechst DNA content imaging, 48 h; also: % of control where 0% means no effect; nearly all actives have a fitted effect of over 55% in size
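SW480 cells exposed to compounds for 48 hr at 37 C, 5% CO2, then Hoechst-stained 40 min. Nuclear DNA content imaged by fluorescence scanning (405 nm excitation, 500-530 nm emission); re-replication scored as increased high-intensity nuclei.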
* marks the source's active call; other numbers are inactive results; i = inactive; ? = inconclusive; nt = no result given. Calls follow the shape of the dose curve; as a rule, active = well fitted curve in the direction sought with a large enough effect; inconclusive = small, poorly fitted or top-dose-only effect, or another doubt; inactive = no such curve, though single readings can be large; an effect the other way counts as inactive or inconclusive. Potency is read from the fitted curve at half-maximal effect.

SMILES	HT1080 IDH1KD tx	KB-V1 MDR tox	MCF10A rerep	HT1080-NT tox	KB-3-1 cytotox	SW480 rerep
COc1cccc(CNC(=O)c2cnc(N3CCCCC3)c3ccccc23)c1	nt	i	nt	nt	i	nt
CCC(=O)OC1C(N(C)C)CC(C)O[C@H]1O[C@H]1[C@H](C)[C@@H](O[C@H]2CC(OC)[C@@H](O)C(C)O2)[C@H](C)C(=O)O[C@@H](CC)[C@](C)(O)[C@@H](O)[C@H](C)C(=O)[C@@H](C)C[C@]1(C)O (stereo not given in full)	nt	nt	4%	nt	nt	11%
CCn1c2c(c(=O)n3ncc(C(=O)N4CCN(c5ccc(C(C)=O)cc5)CC4)c13)CN(Cc1ccc(OC)cc1)CC2	nt	i	nt	nt	21µM*	nt
Cc1sc2ncnc(N3CCN(Cc4ccccc4)CC3)c2c1-c1ccc(F)cc1	5%	15µM*	0%	4%	?	-1%
Nc1ccc(/C=C/c2ccnc3ccccc23)cc1	nt	i	nt	nt	i	nt
Cc1cc(-n2c(C)cc(C(=S)N3CCOCC3)c2C)ccc1Br	-2%	8.2µM*	?	7%	?	1%
O=C(CN1C(=O)S/C(=C\c2cccc(Cl)c2)C1=O)NC1C=CS(=O)(=O)C1 (stereo not given)	6%	i	9.2µM*	-1%	?	?
C#CC[N+](C)(C)CC#Cc1ccccc1	-5%	i	18%	-19%	?	15%
CCN1CCN(C(=O)c2ccc(Sc3ccccc3Cl)c([N+](=O)[O-])c2)CC1	-3%	13µM*	-29%	-7%	i	6%
CCCC[C@@H]1CNC(=S)N1CC1CCCCC1	2%	i	17%	6%	i	?
Cc1ccc(SCc2c(C#N)c3ccccc3n2C)cc1	1%	i	13%	17%	i	-7%
COc1cccc(CNC(=O)c2ccc(-n3c(C)cc4c3CCC(C)C4)cc2)c1 (stereo not given)	nt	i	nt	nt	i	nt
O=C1OC(OC(=O)c2cccnc2Nc2cccc(C(F)(F)F)c2)c2ccccc21 (stereo not given)	nt	nt	12%	nt	nt	3%
Cc1ccc(NC(=O)COC(=O)C2(c3ccc(Cl)cc3)CCCC2)cc1	?	i	21µM*	?	?	?
COc1ccccc1/C=N/Nc1cc(C)nc2ccc(C)cc12	-1%	i	-3%	1%	i	3%
Fc1ccc(-c2csc3ncnc(N4CCN(Cc5ccccc5)CC4)c23)cc1	6%	nt	-3%	7%	nt	-1%
O=C(N/N=C/c1cc(Cl)ccc1O)c1ccc(Br)cc1	5.8µM*	?	14%	9.2µM*	?	1.6µM*
COc1ccccc1NS(=O)(=O)c1cc(NC(=O)Nc2ccc(Cl)cc2Cl)ccc1N1CCCCC1	-19%	10µM*	3%	6%	?	-8%
Cc1ccc(NC(=O)CNc2cccc(S(=O)(=O)N3CCOCC3)c2)cc1F	-16%	i	24%	-2%	i	-1%
Cc1ccc(C)c(N2CCN(C(=O)Cn3c(=O)[nH]c4ccsc4c3=O)CC2)c1	-1%	21µM*	9%	1%	i	-1%
COCCn1c(SCC(=O)Nc2cc(C(C)(C)C)nn2-c2ccccc2)nnc1-c1ccncc1	-8%	16µM*	-69%	3%	i	-32%
Cc1ccc(CNS(=O)(=O)c2c(C)nc3sc(C)cn3c2=O)cc1	nt	i	nt	nt	i	nt
O=C1OCCN1C(=O)[C@H]1[C@H](c2ccc(Cl)cc2)C(c2ccc(F)cc2)=NN1c1ccccc1	-22%	?	3.7µM*	-16%	?	?
CCc1ccc(/C=C2\Oc3cc(OC(=O)N4CCOCC4)ccc3C2=O)cc1	29%	21µM*	?	14%	?	4%
CNCc1c(OCc2ccccc2)ccc2ccccc12	?	i	-13%	-16%	i	1%
SMILES	HT1080 IDH1KD tx	KB-V1 MDR tox	MCF10A rerep	HT1080-NT tox	KB-3-1 cytotox	SW480 rerep
N=c1c(C(=O)NCc2ccc3c(c2)OCO3)cc2c(=O)n3ccccc3nc2n1Cc1cccnc1	2%	i	15%	2%	i	15%
Clc1ccc[n+](CCCCC[n+]2cccc(Cl)c2)c1	nt	i	nt	nt	i	nt
CCC(CO)Oc1cc(NCc2ccncc2)c2ncn(C(C)C)c2c1 (stereo not given)	0%	i	18%	11%	i	3%
Cc1cc(N2CCCC2)c(F)cc1/C=C\[N+](=O)[O-]	?	?	?	?	?	29µM*
CCOc1ccc(-n2c(SCC(=O)Nc3ccc(Br)cc3)nc3n[nH]c(C)c3c2=N)cc1	16µM*	i	15µM*	15µM*	i	?
O=S(=O)(c1ccccc1C(F)(F)F)N1CCC(n2cnc3ccccc32)CC1	-5%	9.2µM*	-2%	1%	i	8%
CC(C)NS(=O)(=O)c1ccc(OCC(=O)N2CCN(c3cccc(Cl)c3)CC2)cc1	nt	i	nt	nt	i	nt
N#CN=c1snc(-c2ccccc2Cl)n1-c1ccc(F)cc1	nt	i	nt	nt	i	nt
O=C(CCl)Nc1ccc(N=Nc2ccccc2)cc1	-3%	i	?	?	i	23µM*
Cc1cccc(C)c1OCC(O)CN1CCN(c2ccccn2)CC1 (stereo not given)	9%	i	-1%	10%	i	-3%
COC(=O)CSC1=NS(=O)(=O)c2ccccc21	?	i	13µM*	-1%	i	?
c1ccc2c(c1)c1ccccc1n1c(-c3ccc4c(c3)OCO4)nnc21	0%	21µM*	-1%	0%	?	-2%
C[C@@H]1C[C@H](O)c2cc(Cl)ccc2N1	-5%	i	6%	-8%	i	-4%
CC(c1ccco1)N(C(=O)c1ccccc1NS(=O)(=O)c1ccc(Cl)c([N+](=O)[O-])c1)c1ccccn1 (stereo not given)	1%	?	23µM*	-6%	i	3%
COc1nc(NC(C)(C)C)nc(Oc2ccc(=O)n(-c3ccccc3)n2)n1	-10%	21µM*	11%	1%	i	-1%
Cn1c(=O)c2nc3ccccc3nc2n(C)c1=O	-4%	i	0.73µM*	0%	i	-55%
Cc1cccc(-c2noc(CN(C(=O)c3ccc4c(c3)OCO4)C(C)C)n2)c1	-5%	i	0%	-6%	i	3%
Nc1nonc1C(=O)NCCNCc1cc(Br)ccc1OCc1ccc(F)cc1	-22%	?	?	-8%	11µM*	-1%
Cc1nnc(N2CCC(C(=O)NCCC(C)C)CC2)c2nn(-c3ccc(Cl)cc3)c(C)c12	nt	i	nt	nt	i	nt
COc1cc(C(c2c(C)[nH][nH]c2=O)c2c(C)[nH][nH]c2=O)ccc1OC(=O)c1cccc([N+](=O)[O-])c1	7%	?	-4%	9%	i	-11%
CN(CC(=O)NCc1ccccc1Cl)S(=O)(=O)c1ccc2c(c1)c(=O)n(C)c(=O)n2C	nt	i	nt	nt	i	nt
O=C(Nc1cc(C(F)(F)F)ccc1Cl)c1cc(S(=O)(=O)NCc2ccccc2)ccc1F	nt	i	nt	nt	i	nt
C=CC[C@@H](CC(=O)N(CCO)Cc1ccccc1)C(=O)N[C@@H](COC(=O)[C@@H](CC=C)CC(=O)OC(C)(C)C)Cc1c[nH]c2ccccc12	?	i	?	?	?	3%
COc1ccc(S(=O)(=O)N(CC(=O)N2CCOCC2)Cc2ccccc2)cc1C	-20%	2.9µM*	-7%	0%	i	-2%
O=C1c2cccc3c([N+](=O)[O-])ccc(c23)C(=O)N1Cc1cccnc1	12µM*	i	18µM*	8.2µM*	?	?
